Measured values as given in PubChem BioAssay.
Unmarked numbers belong to inactive results. The rule behind the calls is not given here. Where a SMILES comes first, the peptide text is derived from it. The star is where a group is joined. Boc = CC(C)(C)OC(=O)*

Target: Pantothenate synthetase (Mycobacterium tuberculosis (strain ATCC 25618 / H37Rv)) (UniProt P9WIL5)
Assay: Recombinant Mtb pantothenate synthetase (PanC) inhibitors, coupled enzyme, confirmatory (AID 375);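 note: 0% = full reaction with vehicle and 100% = no enzyme background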
Conditions: coupled enzyme assay; at 10 µM, hits give high values

Pantothenate synthetase (Mycobacterium tuberculosis (strain ATCC 25618 / H37Rv)), sequence (P9WIL5 whole entry, looked up): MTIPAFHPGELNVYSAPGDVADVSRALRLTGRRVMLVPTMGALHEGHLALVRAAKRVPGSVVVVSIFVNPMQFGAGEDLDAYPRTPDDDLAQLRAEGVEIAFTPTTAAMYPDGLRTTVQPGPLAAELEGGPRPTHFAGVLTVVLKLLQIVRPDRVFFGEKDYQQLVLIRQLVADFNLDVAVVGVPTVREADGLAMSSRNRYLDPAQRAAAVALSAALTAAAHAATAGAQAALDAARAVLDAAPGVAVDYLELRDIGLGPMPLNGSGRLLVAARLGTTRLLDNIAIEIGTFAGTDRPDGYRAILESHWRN

Row | SMILES | inhibition
1 | CCOc1cc(C(=O)NCc2ccncc2)cc(OCC)c1OCC | 9%
2 | CCOC(=O)CSc1nnc([C@H](CC(C)C)NC(=O)OC(C)(C)C)o1 | 2%
3 | CCCCCn1c(N2CCN(Cc3ccccc3)CC2)nc2c1c(=O)[nH]c(=O)n2C | 6%
4 | Cc1ccc(-c2nn3c(C)nnc3s2)cc1N | 0%
5 | N#C/C(C(=O)c1ccccc1)=C1/CCCN1 | 3%
6 | CCOc1ccc(N2CC(C(=O)Nc3cccc(C)c3C)CC2=O)cc1 (centres undefined) | 0%
7 | CN(Cc1ccccc1)C(=O)c1cc(-c2ccc(Br)cc2)on1 | 0%
8 | CCOC(=O)c1ccc(NC(=O)CSc2nnc(COc3ccccc3)n2C)cc1 | 0%
9 | Cc1cc(C(=O)COC(=O)CCc2nc3ccccc3s2)c(C)n1C | 0%
10 | CCC(=O)Nc1ccc2nc(SCC(=O)N3CCCC3)sc2c1 | 0%
11 | O=C(C1CCN(c2nnc(-n3cccc3)s2)CC1)N1CCN(Cc2ccc3c(c2)OCO3)CC1 | 10%
12 | CCOC(=O)c1c(NC(=O)CSc2nnc(-c3ccc(OC)cc3)o2)sc2c1CCC2 | 3%
13 | Cc1ccc(OC(=O)CCC(=O)OCCCC(F)(F)C(F)(F)F)cc1 | 3%
14 | O=C(Nc1ccc2c(c1)C(=O)N(C1CCCCC1)C2=O)C1CCCO1 (centres undefined) | 6%
15 | CCOC(=O)n1c(SCC(=O)N(CC)CC)nc2ccccc21 | 0%
16 | COC(=O)c1[nH]c2ccccc2c1NS(=O)(=O)c1ccc(OC)cc1OC | 3%
17 | Cc1cc(C(=O)OCCO)c(C#N)c(N)n1 | 0%
18 | CCCCOn1c(C)c(C(=O)OCC)c2c3nonc3ccc21 | 0%
19 | N#Cc1c(NC(=O)CSc2nnnn2C2CCCC2)sc2c1CCCC2 | 7%
20 | CCOC(=O)c1ccccc1NC(=O)CSc1nc2c(c(=O)n(C)c(=O)n2C)n1C | 0%
21 | O=C(NCc1ccc2c(c1)OCO2)c1cc2n(n1)C(C(F)(F)F)CC(c1ccc3c(c1)OCO3)N2 (centres undefined) | 0%
22 | CC(C)(C)OC(=O)N1CCCC1C(=O)N1CCCC1C(=O)N1CCCC1C(=O)O (stereo not drawn) (Boc-Pro-Pro-Pro-OH; configuration not given here) | 3%
23 | CCC(=O)Nc1ccc(NC(=O)c2cccc(OC)c2)nc1 | 0%
24 | COc1cc2c(cc1NCc1ccccn1)oc1ccccc12 | 0%
25 | CC(=O)Nc1ccc(Cl)cc1C(=O)O | 2%

Row | SMILES | inhibition
26 | Cc1ccc(-c2noc(COc3ccccc3C)n2)cc1 | 0%
27 | O=C(NC1CCCC1)C1CCCN(S(=O)(=O)c2cccc3cccnc23)C1 (centres undefined) | 2%
28 | O=C1CN=C(Nc2cccc(C(F)(F)F)c2)N1C1CCCC1 | 0%
29 | CCN1CCN(c2nc3c(c(=O)n(C)c(=O)n3C)n2CCSc2ncccn2)CC1 | 0%
30 | CN(C)CCCN1c2ccccc2CCc2ccccc21 | 2%
31 | Cc1cc(SCC(N)=O)nc(SCC(=O)c2ccccc2)n1 | 0%
32 | N/C(=N/O)c1nc(N2CCCC2)nc(N(c2ccccc2)c2ccccc2)n1 | 7%
33 | CC1CN(C(=O)c2scc3c2OCCO3)CC(C)O1 (centres undefined) | 2%
34 | Clc1ccc(SCCn2ccnc2)cc1 | 0%
35 | Cc1nnc(SCC(=O)N2c3ccccc3CC2C)s1 (centres undefined) | 0%
36 | Cc1occc1C(=O)Nc1ccccc1NC(=O)c1ccoc1C | 3%
37 | CS(=O)(=O)Nc1ccc(C(=O)NCc2ccco2)cc1 | 0%
38 | CCCC(=O)N=C1SC2CS(=O)(=O)CC2N1c1ccc(CC)cc1 (centres undefined) | 0%
39 | COc1ccc(OC)c(C2C(C(=O)Nc3ccc(F)cc3)=C(C)Nc3nc(CCCO)nn32)c1 (centres undefined) | 5%
40 | COC(=O)CCC(=O)Nc1ccc(OC)cc1 | 0%
41 | Cc1cc(NCCN2CCOCC2)n2nc(C)c(-c3ccccc3)c2n1 | 0%
42 | CCC(C)NC(=O)c1cc(-c2ccc(OC)cc2)on1 (centres undefined) | 0%
43 | CCOCC(=O)Nc1nc2c(s1)C(=O)CC(C)(C)C2 | 5%
44 | CN(CCC#N)C(=O)COC(=O)c1ccc(Cl)c(S(N)(=O)=O)c1 | 0%
45 | Cc1ccc(CCNC(=O)CC2Oc3ccc(C)cc3NC2=O)cc1 (centres undefined) | 0%
46 | CCC(C)(C)NC(=O)C(OC(=O)c1ccco1)c1ccccc1OC (centres undefined) | 0%
47 | Cc1cc(C)n2nc(S(=O)(=O)N(C)c3ccccc3)nc2n1 | 0%
48 | O=P(CCNCc1ccco1)(c1ccccc1)c1ccccc1 | 0%
49 | CCN1CCN(c2nc3c(c(=O)n(C)c(=O)n3C)n2Cc2cccc3ccccc23)CC1 | 0%
50 | CC1(C)NC(=O)N(CCCOc2ccc(Br)cc2Cl)C1=O | 0%

Row | SMILES | inhibition
51 | CCOC(=O)c1sc(NC(=O)CNC(=O)Cn2cnc3sc(C)c(C)c3c2=O)nc1C | 0%
52 | O=C(NCC1CCCO1)C1c2ccccc2C(=O)N1C1CCCCCC1 (centres undefined) | 0%
53 | CCc1cccc2c3c([nH]c12)C(CC)(CC(=O)O)OCC3 (centres undefined) | 0%
54 | CN1CCc2c(sc3c2c(=O)n(-c2cccc(Cl)c2)c2nncn32)C1 | 0%
55 | CCOc1ccccc1N1C(=O)CC(Sc2ncccc2C(=O)O)C1=O (centres undefined) | 0%
56 | CCOC(=O)c1c(C)[nH]c(C(=O)Cn2c(=O)c3c(ncn3CC)n(Cc3ccccc3)c2=O)c1C | 3%
57 | CCOC(=O)N1CCN(CC(=O)c2c(C)[nH]c3ccccc23)CC1 | 0%
58 | CC(=N\O)/C(CN(C)C)=N/O | 0%
59 | CCCCOC(=O)Nc1nccs1 | 9%
60 | CCOC(=O)c1c(C)[nH]c(C)c1C(=O)COc1ccc(NC(=O)c2ccco2)cc1 | 1%
61 | O=C(c1cc(-c2cccs2)on1)N1CCc2ccccc2C1 | 2%
62 | Cc1ccc(N(C(=O)C2CCC(=O)N2)C2(C(=O)NC3CCCCC3)CCCCC2)cc1 (centres undefined) | 2%
63 | O=C(c1cnsn1)N1CCN(c2ccccn2)CC1 | 0%
64 | C=CCn1c(=O)/c(=C/c2ccc(O)cc2)s/c1=C(/C#N)c1nnc2n1CCCCC2 | 0%
65 | CC1(C)NC(=O)N(CC(O)COc2cccc(F)c2)C1=O (centres undefined) | 0%
66 | O=C(O)CCc1ccc(-c2cccs2)n1NC(=O)c1ccccc1Br | 0%
67 | CCn1c(=O)cc(SCC(=O)N2CCOCC2)c2ccccc21 | 11%
68 | COc1ccc(-c2nnc(SCC(=O)N3CCCCC3)o2)cc1OC | 0%
69 | O=C(C1CCCN(S(=O)(=O)c2cccnc2)C1)N1CCN(c2ccccn2)CC1 (centres undefined) | 0%
70 | CN1CCN(c2nc(-c3ccncc3)nc3ccccc23)CC1 | 0%
71 | O=C(c1cc2nc(-c3ccco3)cc(C(F)(F)F)n2n1)N1CCN(c2ccccn2)CC1 | 6%
72 | O=S(=O)(c1ccccc1)c1nc(-c2ccco2)oc1NCCCN1CCOCC1 | 0%
73 | CC(=O)C1=C(N2CCCCC2)CCC1=O | 0%
74 | CC(C)c1nnc(NC(=O)c2ccc(N3C(=O)CCC3=O)cc2)s1 | 0%
